USP28 inh: blocks human USP28 ubiquitin-rhodamine cleavage | inhibition, % at 25 µM | purified USP28, Ub-rhodamine cleavage fluorescence, 30 min | 47,000 tested, 3% active
USP10 inh: human USP10 deubiquitinase inhibition. Q14694. purified USP10, Ub-rhodamine fluorescence, 60 min. inhibition, % at 20 µM. 47,000 tested, 1.1% active
USP8 inh: blocks human USP8 ubiquitin-rhodamine cleavage; P40818; purified USP8, Ub-rhodamine cleavage fluorescence, 30 min; inhibition, % at 20 µM; 47,000 tested, 4.2% active; AID 1645853
USP17 inh: inhibitors of human USP17 deubiquitinase; A8MUK1; purified USP17, Ub-rhodamine cleavage fluorescence, 3 h; inhibition, % at 50 µM; 47,000 tested, 6.5% active
Target sequence (A8MUK1 whole entry, looked up): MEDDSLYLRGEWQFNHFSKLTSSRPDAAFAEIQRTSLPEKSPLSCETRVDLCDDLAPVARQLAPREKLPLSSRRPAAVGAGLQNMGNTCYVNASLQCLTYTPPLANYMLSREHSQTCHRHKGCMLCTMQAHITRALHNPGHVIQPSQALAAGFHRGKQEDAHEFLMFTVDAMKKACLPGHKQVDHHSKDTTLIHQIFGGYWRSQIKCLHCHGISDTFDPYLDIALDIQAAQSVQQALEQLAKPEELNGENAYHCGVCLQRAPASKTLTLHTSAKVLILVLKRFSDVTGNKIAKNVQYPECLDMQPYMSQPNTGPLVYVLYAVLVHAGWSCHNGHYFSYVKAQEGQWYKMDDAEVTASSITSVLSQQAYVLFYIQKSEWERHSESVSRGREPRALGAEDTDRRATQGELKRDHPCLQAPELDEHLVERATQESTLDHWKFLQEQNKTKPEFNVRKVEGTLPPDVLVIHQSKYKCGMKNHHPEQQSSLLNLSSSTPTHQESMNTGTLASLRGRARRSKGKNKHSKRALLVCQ
USP30 block: human USP30 deubiquitinase inhibition; 47,000 tested, 5.3% active; purified USP30, Ub-rhodamine cleavage fluorescence; Q70CQ3; inhibition, % at 25 µM
Active calls of the source: *. Hits are enriched below; roughly 14% of the tested compounds scored in any of these assays. No stated cut-off is given here; in the data, active means inhibition above about 30%; inactive means the rest.

COc1cccc(F)c1-c1nc(C)c(C(=O)NCc2ccccc2)s1 was read as USP28 inh 4.3, USP10 inh -1.6, USP8 inh -39.3, USP17 inh -0.4 and USP30 block 3.1.
Cc1nnc2n(C3CCCCC3)c(=O)c3c4c(sc3n12)COC(C)(C)C4 was read as USP28 inh -10.4, USP10 inh -1.0, USP8 inh -36.0, USP17 inh -9.1 and USP30 block 4.2.
CCN(CC)c1ccc2nnc(CCC(=O)NCc3ccccn3)n2n1 was read as USP28 inh 13.8, USP10 inh 0.4, USP8 inh 0.4, USP17 inh 19.8 and USP30 block 22.8.
Cc1ccc(Cn2nnc3c(=O)[nH]c(C4CCN(C(=O)c5ccccc5)CC4)nc32)cc1 was read as USP28 inh 8.9, USP10 inh 9.9, USP8 inh 14.2, USP17 inh 9.8 and USP30 block 43.4*.
For O=C(CSc1nnc(Cc2ccccc2)o1)N1CCc2ccccc21 the results were USP28 inh -2.8, USP10 inh 3.4, USP8 inh 1.9, USP17 inh 41.7* and USP30 block 11.3.
Screening CC(C)(C)CC(=O)N1CCC(c2nc3c(nnn3Cc3ccccc3Cl)c(=O)[nH]2)CC1 returned USP28 inh 5.0, USP10 inh 6.4, USP8 inh 5.7, USP17 inh 1.5 and USP30 block 20.2.
For O=C1CC(C(=O)Nc2ccc(Cl)cc2Cl)c2c(nc(N3CCCCC3)[nH]c2=O)N1 (centres undefined) the results were USP28 inh -19.9, USP10 inh -3.2, USP8 inh -45.7, USP17 inh -39.4 and USP30 block -16.5.
`O=C(NCCc1nc2ccccc2[nH]1)c1cc2ccccc2o1` gave USP28 inh 3.7, USP10 inh -0.2, USP8 inh 0.5, USP17 inh -2.0 and USP30 block -3.4.
Screening Cc1nc2cc(-c3nccn3C)nn2c(N2CCC(O)(c3ccccc3F)CC2)c1C returned USP28 inh 2.1, USP10 inh -4.3, USP8 inh 0.0, USP17 inh 33.8* and USP30 block -4.8.
CSc1cccc(NC(=O)c2cc(-c3cccnc3)n[nH]2)c1 was read as USP28 inh 53.3*, USP10 inh 27.0, USP8 inh 97.2*, USP17 inh 78.7* and USP30 block 65.4*.
For COc1ccc(-c2cc(C(=O)N3CCCC3)[nH]n2)cc1S(N)(=O)=O the results were USP28 inh -3.5, USP10 inh -0.4, USP8 inh -8.3, USP17 inh -17.6 and USP30 block -13.8.
For CS(=O)(=O)c1ccc(NC(=O)C2CN(c3nc4c(F)cccc4s3)C2)cc1 the results were USP28 inh 14.9, USP10 inh 1.1, USP8 inh -11.5, USP17 inh 55.3* and USP30 block 2.4.
Screening Cc1ccc(COc2cc(C(=O)NCc3ccccc3)c3ccccc3n2)cc1 returned USP28 inh -8.0, USP10 inh 2.1, USP8 inh -26.5, USP17 inh -19.5 and USP30 block 0.9.
Cc1ccc(N=Cc2sc(O)c3ccccc23)c(C)c1 was read as USP28 inh -242.9, USP10 inh -10.5, USP8 inh -292.1, USP17 inh -178.4 and USP30 block inactive.
Cc1ccccc1NC(=O)CC1C(=O)N(C2CCCC2)c2nc3ccccc3n21 (centres undefined) was read as USP28 inh 13.3, USP10 inh 1.2, USP8 inh 1.2, USP17 inh 16.2 and USP30 block 30.2*.
`CC(=O)N1Cc2ccccc2CC2(CCCN2Cc2ccncc2)C1` (centres undefined) gave USP28 inh -31.2, USP10 inh -2.9, USP8 inh -168.7, USP17 inh -50.2 and USP30 block -106.9.
COc1ccccc1-c1noc(-c2nnn(Cc3nc(-c4ccc(C)cc4)oc3C)c2C)n1 was read as USP28 inh -12.5, USP10 inh -1.9, USP8 inh 1.8, USP17 inh -7.3 and USP30 block 31.7*.
Screening CCn1cc(-c2cc(C(=O)Nc3cnn(Cc4cccc(F)c4)c3)c3ccccc3n2)cn1 returned USP28 inh -12.6, USP10 inh 1.6, USP8 inh -0.7, USP17 inh 62.9* and USP30 block 1.3.
`O=C(CSc1nnnn1-c1ccccc1)N1CCN(c2ccccc2)CC1` gave USP28 inh 17.3, USP10 inh 1.4, USP8 inh -5.0, USP17 inh 12.9 and USP30 block 15.2.
`Cc1nc(-c2ccccc2)sc1C(=O)CSc1cccc(Cl)c1Cl` gave USP28 inh -1.0, USP10 inh 8.4, USP8 inh 17.5, USP17 inh 13.9 and USP30 block 36.2*.
COc1ccc(-c2csc(-c3nnn(-c4cc(OC)cc(OC)c4)c3N)n2)cc1 was read as USP28 inh -5.8, USP10 inh -2.7, USP8 inh -4.0, USP17 inh -15.0 and USP30 block -29.2.
O=C(c1cc2c(s1)CN(C1CCCC1)C2)N1CCCN(c2ncccn2)CC1 was read as USP28 inh -1.5, USP10 inh -8.7, USP8 inh 83.8*, USP17 inh 21.0 and USP30 block -48.6.
O=C(Nc1ccc2c(c1)OCO2)c1cc(CN2CCCC2)on1 was read as USP28 inh 26.8, USP10 inh 5.3, USP8 inh 53.0*, USP17 inh 34.6* and USP30 block -24.5.
`COc1ccccc1NS(=O)(=O)c1ccc2oc(Nc3ccc4c(c3)CCC4)nc2c1` gave USP28 inh 0.2, USP10 inh 27.0, USP8 inh 50.8*, USP17 inh 4.9 and USP30 block -52.4.
For CC(C)n1cnc2c(-c3ccccc3)cn(CC(=O)NCc3ccccc3)c2c1=O the results were USP28 inh -14.1, USP10 inh -10.4, USP8 inh 0.2, USP17 inh 35.7* and USP30 block -48.2.
Screening O=C(COc1ncnc2sc3c(c12)CCCC3)Nc1ccc2c(c1)OCO2 returned USP28 inh -21.4, USP10 inh 31.2*, USP8 inh 29.5, USP17 inh 10.8 and USP30 block -103.2.
For Cc1cccc(C(=O)N2CCN(c3nc(-c4ccc(Cl)cc4)no3)CC2)c1 the results were USP28 inh 17.6, USP10 inh 2.3, USP8 inh 8.8, USP17 inh 13.4 and USP30 block 40.1*.
For COCCN1C(=O)c2ccccc2C(C(=O)NCc2ccccc2OC)C12CCCC2 (centres undefined) the results were USP28 inh -5.9, USP10 inh -2.8, USP8 inh 6.2, USP17 inh -11.3 and USP30 block -16.1.
For Cc1ccc(NC(=O)/C=C/c2cnn(C)c2)cc1C the results were USP28 inh 8.7, USP10 inh -0.4, USP8 inh 10.2, USP17 inh -0.7 and USP30 block -5.9.
For Cc1nc(-c2ccccc2)sc1C(=O)Nc1ccc2cc[nH]c2c1 the results were USP28 inh -8.7, USP10 inh 0.4, USP8 inh -4.5, USP17 inh 14.2 and USP30 block -8.9.
For O=C(c1ccccc1)C1CN(c2ccccc2)CC1c1ccc(Cl)cc1 (centres undefined) the results were USP28 inh -5.7, USP10 inh 7.0, USP8 inh 4.3, USP17 inh -3.6 and USP30 block -8.0.
